# Assay outcomes: PubChem BioAssay, Pan Lab, Icahn School of Medicine at Mount Sinai
# Many of the other results were omitted from the sample, so hits are more common in it than they were.
# ROC1-CUL1 inh = inhibitors of human ROC1-CUL1 ubiquitin ligase activity; E3 ubiquitin-protein ligase RBX1 (Homo sapiens) + Cullin-1 (Homo sapiens), P62877+Q13616; in vitro K48 di-Ub FRET, acceptor:donor ratio, 45 min; inhibition, % at 10 µM; 0.6% of 140,000 active; AID 1347404, 2020; in the data active = inhibition above about 25%
# Target sequence (P62877 whole entry, looked up): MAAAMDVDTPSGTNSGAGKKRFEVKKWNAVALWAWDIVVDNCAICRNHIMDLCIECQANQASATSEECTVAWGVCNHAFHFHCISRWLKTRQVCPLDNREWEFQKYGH
# Target sequence (Q13616 whole entry, looked up): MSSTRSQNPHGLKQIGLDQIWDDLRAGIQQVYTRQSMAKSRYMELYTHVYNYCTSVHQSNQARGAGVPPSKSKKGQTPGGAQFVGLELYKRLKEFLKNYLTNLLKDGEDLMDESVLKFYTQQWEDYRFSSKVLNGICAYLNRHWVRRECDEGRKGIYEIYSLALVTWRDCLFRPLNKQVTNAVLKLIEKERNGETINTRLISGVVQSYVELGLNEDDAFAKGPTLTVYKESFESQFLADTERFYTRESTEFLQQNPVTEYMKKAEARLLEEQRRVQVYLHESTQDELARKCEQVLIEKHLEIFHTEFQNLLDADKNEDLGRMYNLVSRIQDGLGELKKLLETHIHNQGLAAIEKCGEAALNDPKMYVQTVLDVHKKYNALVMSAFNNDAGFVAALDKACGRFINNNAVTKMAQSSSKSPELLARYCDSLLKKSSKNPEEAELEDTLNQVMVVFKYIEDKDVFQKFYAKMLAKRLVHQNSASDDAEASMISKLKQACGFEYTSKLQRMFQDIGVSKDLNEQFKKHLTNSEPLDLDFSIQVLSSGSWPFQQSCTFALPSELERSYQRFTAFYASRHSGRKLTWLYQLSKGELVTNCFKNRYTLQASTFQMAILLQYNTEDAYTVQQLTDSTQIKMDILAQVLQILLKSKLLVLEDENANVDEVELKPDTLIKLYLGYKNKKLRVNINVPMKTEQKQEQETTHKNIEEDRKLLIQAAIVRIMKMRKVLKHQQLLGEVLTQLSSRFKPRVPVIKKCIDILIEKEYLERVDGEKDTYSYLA
# An asterisk follows results filed as active.
SMILES,ROC1-CUL1 inh
COc1cc(/C=C2\C(=O)NN(c3ccccc3)C2=O)ccc1OCc1ccccc1,14
CCOC(=O)c1sc(NC(=O)c2ccc(C)c(C)c2)nc1C,-7
CCOC(=O)c1cc(-c2ccccc2)sc1NC(=O)CN1CCCCC1,3
N#C/C(=C\c1ccccc1)S(=O)(=O)c1ccccc1,0
CCCOC(=O)c1cccc(-c2ccc(/C=C3\C(=O)N(c4ccc(S(N)(=O)=O)cc4)N=C3C(F)(F)F)o2)c1,5
C=CCC(=O)N1CCC(N2CCCC(C(=O)NCc3ccccc3)C2)CC1 (stereo not given),-4
OC(CNCc1ccccc1)COc1cccc2ccccc12 (stereo not given),-5
COC(=O)c1ccccc1C(=O)N1CCC(C(Cc2ccccc2)N(C)C(=O)c2ccoc2C)CC1 (stereo not given),-3
COc1ccc(/C=C2/C(=O)NN(c3cccc(C)c3)C2=O)cc1,5
C=C(C)CN1N=C(C)C(C)n2c1nc1c2c(=O)n(C)c(=O)n1C (stereo not given),-2
COc1ccc(Cc2nc3ccc(C(=O)N4CCOCC4)cc3o2)cc1OC,15
Cc1cccc(OCC(=O)NNc2ccc([N+](=O)[O-])cc2[N+](=O)[O-])c1,30*
Cc1ccc(N=C2S/C(=C/c3ccccc3OCC(=O)N3CCOCC3)C(=O)N2Cc2ccccc2)cc1,2
CCN=C1CC=CC=C(C(=O)/C=C/c2ccc(Br)cc2)C1=O,86*
COc1cccc(C(=O)Oc2c(Sc3ccc(C)cc3)c(C)nn2C(C)(C)C)c1OC,-3
COc1cc(/C=C2\C(=O)N(c3ccc(S(N)(=O)=O)cc3)N=C2C)cc(Br)c1OCC(C)C,-4
Cc1c(C(=O)O)cccc1-c1ccc(CC2=NC(=O)N(c3cccc(Cl)c3)C2=O)o1,-3
O=S(=O)(c1cccc(F)c1)N(Cc1ccc(OCC2CCC2)cc1)C1CC1,-12
CC1=NN(c2ccc(F)cc2)C(=O)/C1=C/c1ccc2c(c1)n(C)c(=O)n2C,0
Cc1cc(N=C2NC(=O)/C(=C\c3ccc(Br)o3)S2)ccc1Cl,4
COc1cc(/C=C2/C(=O)N(c3ccc(Cl)c(Cl)c3)N=C2C)cc(OC)c1O,2
COc1cc(/C=C2/C(=O)NN(c3ccc(C)c(C)c3)C2=O)cc(Br)c1OC(C)=O,31*
COC12C=CC(CC1)C1=C2C(=O)c2c(OC(=O)c3ccccc3)ccc(OC(=O)c3ccccc3)c2C1=O (stereo not given),71*
O=C(O)COc1ccc(/C=C2\SC(=O)N(c3cccc(Cl)c3)C2=O)cc1,-10
N#C/C(=C/C(=O)c1ccccc1)c1ccc([N+](=O)[O-])o1,85*
SMILES,ROC1-CUL1 inh
CN(c1ccccc1)c1ccc(/C=C2\C(=O)NN(c3ccccc3)C2=O)cc1,31*
O=C(c1ccccc1)c1coc2cc(Br)c(O)c(Br)c12,15
Cc1ccc(CNC(=O)c2cc(-c3ccc(C)o3)nc3ccccc23)cc1,8
COc1ccc(CN2CCN(C(C)=O)CC2)cc1OCC(O)CN1CCCN(C)CC1 (stereo not given),1
CC(C)(C)NC(=O)c1ccc2c(c1)C(=O)N(C1CCCCC1)C2=O,0
C=CCC1(CC=C)CCCN1c1ccc(-c2nc(C)no2)cn1,1
CCOc1cc(CNc2ccc(O)cc2)cc(Br)c1OCc1ccc(Cl)cc1,76*
CCOC(=O)c1ccc(N=C2NC(=O)/C(=C\c3cc(Br)ccc3OCC(=O)Nc3ccccc3OC)S2)cc1,1
O=C1NN(c2ccc(Cl)cc2)C(=O)/C1=C/c1ccc(Br)cc1,53*
CCOc1ccc(/C=N\Nc2nc(C)c(C(C)=O)s2)cc1,9
Cc1cc(O)ccc1NS(=O)(=O)c1ccccc1,9
COCCCN1C(=O)CC(CC(=O)N(C)Cc2n[nH]c3c2CCCC3)(c2ccccc2OC)C1=O (stereo not given),16
N=C(N)SCC1=NC(=O)NC(=O)C1,26*
COc1cc(/C=C2\C(=O)N(c3cccc(F)c3)N=C2C)ccc1O,0
CC(=O)Nc1nc(Cl)cn(-c2ccc(C)cc2)c1=O,6
N=C1/C(=C/c2ccc(-c3ccc(F)cc3)o2)C(=O)N=C2SC(C(F)(F)F)=NN12,93*
CCOc1c(Br)cc(/C=C2\SC(=S)N(CC(=O)O)C2=O)cc1Br,4
Cc1ccc(/C=C/C(=O)Nc2ccc(C)c(Cl)c2)o1,66*
COc1ccc(F)cc1S(=O)(=O)Nc1cccc(F)c1,7
COC(=O)c1ccc(N2NC(=O)/C(=C/c3ccc(-c4ccc(Cl)c(C(=O)O)c4)o3)C2=O)cc1,35*
CCCCc1ccc(NC(=S)N2CCN(Cc3ccccc3)CC2)cc1,-4
O=C(CN1CCOCC1)Nc1cc(Cl)c(NC(=O)CN2CCOCC2)c(Br)c1,-1
O=C1NN(c2ccc(Cl)cc2)C(=O)/C1=C\c1cc(I)cc(I)c1O,-11
FC(F)(F)c1ccc2nc(-c3ccc(Br)cc3)cn2c1,-2
CS(=O)(=O)Oc1ccc2c(-c3ccccc3C(=O)O)c3ccc(=O)c(I)c-3oc2c1I,117*
O=C(O)COc1ccc(Br)cc1/C=C1\SC(=O)N(Cc2ccccc2)C1=O,11
Cc1cccc(Nc2ncc3c(n2)CCCC3=O)c1,14
COc1cc(C(=O)Oc2ccccc2C(C)=O)cc(OC)c1OC,-6
CC1(C)Cc2nc(N3CCOCC3)ncc2C(NC(=O)c2cn[nH]c2)C1 (stereo not given),-5
